Data: PubChem BioAssay AID2073 (Sanford-Burnham Center for Chemical Genomics, 2009)
In all, about 290,000 compounds went through this assay and about 570 (0.2%) were called active. Roughly 1% stayed inconclusive and do not appear here. Rule as the data show it: active = inhibition mostly above about 51% (no sharp cut-off); inconclusive = no clear call, values can overlap the other calls; inactive = mostly below about 53%. For the sample, actives were picked, then their nearest neighbours and some compounds at random.

Biological target: Voltage-dependent N-type calcium channel subunit alpha-1B (Homo sapiens) (UniProt Q00975)
Experiment: disruptors of CaV2.2 binding to Mint1 – biochemical, HTRF (AID 2073)
Details: HTRF protein-protein interaction, Mint1-CaV2.2, at 20 µM, stronger effect = higher value
[1] = measured here: average of repeat tests

Voltage-dependent N-type calcium channel subunit alpha-1B (Homo sapiens), sequence (Q00975 whole entry, looked up): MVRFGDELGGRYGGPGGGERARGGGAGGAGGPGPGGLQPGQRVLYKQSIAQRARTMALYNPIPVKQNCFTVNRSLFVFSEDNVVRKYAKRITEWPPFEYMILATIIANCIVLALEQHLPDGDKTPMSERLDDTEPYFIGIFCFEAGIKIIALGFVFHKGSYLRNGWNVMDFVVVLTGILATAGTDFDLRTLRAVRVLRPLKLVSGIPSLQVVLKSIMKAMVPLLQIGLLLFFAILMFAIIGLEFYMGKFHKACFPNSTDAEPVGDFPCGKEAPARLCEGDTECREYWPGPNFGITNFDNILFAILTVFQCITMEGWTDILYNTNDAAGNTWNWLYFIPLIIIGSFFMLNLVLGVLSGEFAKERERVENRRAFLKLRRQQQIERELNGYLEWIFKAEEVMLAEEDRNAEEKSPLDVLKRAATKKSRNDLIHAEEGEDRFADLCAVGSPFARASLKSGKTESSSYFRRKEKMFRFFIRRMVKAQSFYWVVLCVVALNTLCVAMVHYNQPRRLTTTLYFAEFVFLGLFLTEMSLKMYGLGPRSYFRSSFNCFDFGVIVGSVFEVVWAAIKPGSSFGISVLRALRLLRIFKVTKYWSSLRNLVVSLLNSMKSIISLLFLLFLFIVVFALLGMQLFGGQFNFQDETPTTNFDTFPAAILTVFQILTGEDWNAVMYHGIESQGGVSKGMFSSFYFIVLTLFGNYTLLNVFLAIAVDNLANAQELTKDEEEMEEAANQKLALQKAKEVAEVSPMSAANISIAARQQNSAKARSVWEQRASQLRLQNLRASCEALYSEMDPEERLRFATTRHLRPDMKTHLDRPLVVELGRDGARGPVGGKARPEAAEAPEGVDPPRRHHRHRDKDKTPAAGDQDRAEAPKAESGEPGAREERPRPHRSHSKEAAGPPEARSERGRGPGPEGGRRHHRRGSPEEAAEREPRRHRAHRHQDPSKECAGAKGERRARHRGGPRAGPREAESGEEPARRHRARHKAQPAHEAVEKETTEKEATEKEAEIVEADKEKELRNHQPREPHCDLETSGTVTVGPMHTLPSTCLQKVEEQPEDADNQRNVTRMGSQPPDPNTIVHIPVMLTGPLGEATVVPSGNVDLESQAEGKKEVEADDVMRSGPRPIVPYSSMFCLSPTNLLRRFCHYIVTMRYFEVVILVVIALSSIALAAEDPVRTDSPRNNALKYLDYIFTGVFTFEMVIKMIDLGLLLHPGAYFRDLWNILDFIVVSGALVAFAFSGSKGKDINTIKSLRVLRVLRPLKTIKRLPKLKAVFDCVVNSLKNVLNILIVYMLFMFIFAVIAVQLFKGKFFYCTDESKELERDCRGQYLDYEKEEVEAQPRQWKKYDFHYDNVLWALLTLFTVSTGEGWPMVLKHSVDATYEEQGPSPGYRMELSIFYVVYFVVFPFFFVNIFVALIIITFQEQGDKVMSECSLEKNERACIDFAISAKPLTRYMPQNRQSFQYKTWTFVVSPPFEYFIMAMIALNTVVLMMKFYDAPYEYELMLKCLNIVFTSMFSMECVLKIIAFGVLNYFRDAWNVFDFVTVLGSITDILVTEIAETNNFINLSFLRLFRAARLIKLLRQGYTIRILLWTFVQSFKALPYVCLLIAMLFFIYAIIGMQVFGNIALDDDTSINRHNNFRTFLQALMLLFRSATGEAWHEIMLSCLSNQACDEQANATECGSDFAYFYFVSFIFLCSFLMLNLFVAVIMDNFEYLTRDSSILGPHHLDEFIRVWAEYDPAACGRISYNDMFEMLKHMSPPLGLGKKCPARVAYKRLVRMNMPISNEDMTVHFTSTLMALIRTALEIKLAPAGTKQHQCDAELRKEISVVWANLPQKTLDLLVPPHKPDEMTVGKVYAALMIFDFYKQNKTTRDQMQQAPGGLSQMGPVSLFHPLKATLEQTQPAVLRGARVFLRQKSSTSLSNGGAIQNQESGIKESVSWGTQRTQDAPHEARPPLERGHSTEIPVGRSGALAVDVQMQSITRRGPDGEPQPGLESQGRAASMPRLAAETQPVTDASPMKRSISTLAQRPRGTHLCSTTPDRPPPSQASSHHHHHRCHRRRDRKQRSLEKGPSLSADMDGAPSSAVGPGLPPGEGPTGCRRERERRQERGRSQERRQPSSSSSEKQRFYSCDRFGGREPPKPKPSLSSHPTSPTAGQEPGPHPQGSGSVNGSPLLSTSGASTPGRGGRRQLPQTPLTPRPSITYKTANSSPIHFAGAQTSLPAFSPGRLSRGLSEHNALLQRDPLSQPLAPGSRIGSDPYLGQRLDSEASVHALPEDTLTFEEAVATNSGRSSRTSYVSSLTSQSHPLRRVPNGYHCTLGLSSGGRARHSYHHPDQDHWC

Compound | inhibition | inhibition [1]
Nc1ccc(-c2nc3ccccc3[nH]2)cc1 | 5.5% (inactive) | 
O=C(Nc1ccc(S(=O)(=O)N2CCOCC2)cc1)c1ccc(S(=O)(=O)N2CCOCC2)cc1 | 7.3% (inactive) | 
CN(C)C(=O)c1ccc(NC(=O)COc2ccc([N+](=O)[O-])cc2)cc1 | 5.1% (inactive) | 
O=S(=O)(Nc1cc(Sc2ncn[nH]2)c(O)c2ccccc12)c1ccccc1 | 56.7% (inactive) | -21.5%
CC1CCN(C(=O)C2CCCN(S(=O)(=O)c3cccc4nsnc34)C2)CC1 (stereo not drawn) | 5.2% (inactive) | 
CCC1Oc2ccc(C)cc2N(CC(=O)N(Cc2ccncc2)Cc2ccco2)C1=O (stereo not drawn) | 10.2% (inactive) | 
COc1ccc(C2CC(=O)N3CN(Cc4ccco4)CSC3=C2C#N)cc1 (stereo not drawn) | 76.3% (inactive) | 19.2%
CC(C)C(=O)N1CCN(c2ccc(NC(=O)c3cccs3)cc2Cl)CC1 | 0.8% (inactive) | 
Cc1nc2cc(NC(=O)N3CCN(c4ccccn4)CC3)ccc2o1 | 0% (inactive) | 
O=C(CCNC(=O)N1CCn2c1nc1ccccc12)NCc1ccccc1 | -1.3% (inactive) | 
Fc1ccc(Nc2nnc(C(F)(F)F)s2)cc1Cl | 10.6% (inactive) | 
CCOc1ccc2nc(NS(=O)(=O)c3ccc(NC(C)=O)cc3)sc2c1 | -0.1% (inactive) | 
COc1ccc(NS(=O)(=O)c2ccc3c(c2)[C@H]2C=CC[C@H]2[C@@H](c2ccc(C(=O)O)cc2)N3)cc1 | 20.2% (inactive) | 
CCCc1cc(=O)[nH]c(SCC(=O)N2CCC(C)CC2)n1 | 12% (inactive) | 
O=C1NC(=S)S/C1=C/c1ccc(N2CCOCC2)o1 | 32.5% (inactive) | 
Cc1ccc2[nH]c(=O)c(CNC(C)C)cc2c1 | 15.1% (inactive) | 
O=C1CCCC(=NCc2ccco2)C1 | -7.5% (inactive) | 
CCn1c(SCC(=O)NC2CCCCC2)nnc1C(C)NC(=O)c1ccccc1F (stereo not drawn) | 8.6% (inactive) | 
COc1cc(CNc2ccc3[nH]c(=O)[nH]c3c2)cc(Br)c1OCC(=O)NC(C)(C)C | -33% (inactive) | 
CCOC(=O)c1c(NC(=O)COC)sc(C(C)=O)c1C | 6.4% (inactive) | 
O=C(CSc1nc2scc(-c3ccco3)c2c(=O)n1-c1ccccc1)NCC1CCCO1 (stereo not drawn) | 55% (active) | 
COc1cc(C2c3c([nH]c(=O)[nH]c3=O)Nc3ccc4ccccc4c32)cc(OC)c1OC (stereo not drawn) | 82.8% (active) | 
CC1(C)CC(NC(=O)c2ccccc2C(=O)NC2CC(C)(C)NC(C)(C)C2)CC(C)(C)N1 | 32.5% (inactive) | 
CCNc1nc(-c2cc(C)n(Cc3ccco3)c2C)cs1 | 71.4% (inactive) | -8.8%
Cc1[nH]n(C(N)=S)c(=O)c1N=Nc1cccc([N+](=O)[O-])c1C | 14.9% (inactive) | 

Compound | inhibition | inhibition [1]
O=C(Nc1nc(-c2cccnc2)cs1)c1ccc([N+](=O)[O-])cc1 | 19% (inactive) | 
O=C(CC1(O)C(=O)N(C/C=C/c2ccccc2)c2ccccc21)c1ccccn1 (stereo not drawn) | 0% (inactive) | 
COc1ccc(OC)c(Nc2nc(=O)c3cccnc3s2)c1 | 81.8% (active) | 
CC(=O)Nc1nc2c(s1)CCc1ccccc1-2 | -3.5% (inactive) | 
C=C(C)CSc1[nH]c(=O)cc(C)c1C#N | 1.3% (inactive) | 
Cc1cc(C)cc(NC(=S)Nc2cccc3cnccc23)c1 | 16.7% (inactive) | 
O=C1N=C(N2CCCC2C(=O)O)S/C1=C\c1ccco1 (stereo not drawn) | 95.1% (active) | 
FC(F)(F)c1ccccc1NC1=NCCC1 | 0.7% (inactive) | 
O=[N+]([O-])c1ccc(N/N=C/c2sc(N3CCOCC3)nc2-c2ccccc2)c(S(=O)(=O)Nc2ccc(Cl)cc2)c1 | 67.1% (active) | 
CN1CCN(c2c(F)cc3c(=O)c(C(=O)O)cn4c3c2SCC4)CC1 | 53.3% (active) | 
CCOc1ccccc1C(=O)NC(C(=O)Nc1cccnc1)C(C)C (stereo not drawn) | 3.3% (inactive) | 
O=C1NC(=Nc2ccc(Cl)cc2)/C(=C/c2ccco2)S1 | 55.3% (active) | 
Cc1cc(C)cc(C(N)=Nc2cccc(C#N)c2)c1 | 4.9% (inactive) | 
Cc1c(-c2ccnc3cc(C(=O)O)nn23)cnn1C | 49.5% (inactive) | 
Cc1ccc(-c2c(C(=O)Nc3ccccc3C)c(C)[nH]c(=S)c2C#N)o1 | 33.2% (inactive) | 
Cc1cccc(/C=N/NC(=O)NC2CCCCC2)c1 | -3.7% (inactive) | 
O=C(COC(=O)CCC(=O)c1cccs1)NCc1cccs1 | -3.4% (inactive) | 
CCC1Oc2ccc(C)cc2N(CC(=O)N(Cc2cccnc2)Cc2cccc(F)c2)C1=O (stereo not drawn) | -3.3% (inactive) | 
COc1ccc(Cl)cc1NC(=O)c1ccc2c(SCC(=O)O)c3c(nc2c1)CCCC3 | 12.3% (inactive) | 
COc1ccc(-c2nnc(SCC(=O)NC(=O)NCc3ccco3)o2)cc1 | -1.1% (inactive) | 
Cc1ccc(-c2cc(-c3ccco3)c3c(N)c(C(=O)NN)oc3n2)cc1 | 55.5% (inactive) | 31.3%
C=CC#CC1(O)CC(C)[N+](C)(C)CC1C (stereo not drawn) | 17.6% (inactive) | 
CCCc1[nH]c(=O)c(C#N)c2c1COC(C)(C)C2 | -5.3% (inactive) | 
COc1cccc(C(C(=O)NC(C)(C)C)N(C(=O)CCC(=O)Nc2cc(C)on2)C(C)(C)C)c1OC (stereo not drawn) | -7.6% (inactive) | 
CCC(C)(C)n1nnnc1C(c1cc2ccc(OC)cc2[nH]c1=O)N1CCc2ccccc21 (stereo not drawn) | 19.3% (inactive) | 

Compound | inhibition | inhibition [1]
O=C(O)c1cccc(-c2ccc(/C=c3/sc4nc5ccccc5n4c3=O)o2)c1 | 26.7% (inactive) | 
N=C1S/C(=C\c2ccc(-c3ccccc3C(=O)O)o2)C(=O)N1c1ccc2c(c1)OCO2 | 17.7% (inactive) | 
COc1ccc(N=C2S/C(=C\c3ccc(OCC(=O)O)cc3)C(=O)N2CCc2c[nH]c3ccccc23)cc1 | 35.3% (inactive) | 
O=C(CSc1nnc(SCc2ccc(Cl)cc2)s1)N/N=C/c1c[nH]c2ccccc12 | 50.2% (inactive) | 42.7%
O=C(CSc1nc2ccccc2c(=O)[nH]1)Nc1ccccc1O | -8.6% (inactive) | 
CC(=O)CN1C(=O)NC(c2ccccc2)(c2ccccc2)C1=O | 12.2% (inactive) | 
O=C1NC(=Nc2ccccc2)/C(=C/c2ccco2)S1 | 24.1% (inactive) | 
Cc1ccc(NC(=O)CN2C(=O)S/C(=C\c3ccc(-c4cccc(C(=O)O)c4C)o3)C2=O)cc1 | 7.6% (inactive) | 
COc1ccc(-c2nn(-c3ccccc3)cc2/C=C(/C#N)C(N)=O)cc1[N+](=O)[O-] | 54.4% (active) | 
O=C(Nc1ccc(Cl)cc1)N1CCOC12CCCCC2 | -2.6% (inactive) | 
O=c1cc(O)c2sc(Nc3cccc(C(F)(F)F)c3)nc2[nH]1 | 66.6% (active) | 
CCC(=O)Nc1ccc(C(=O)CSc2nc3ccc(C)cc3[nH]2)cc1 | 32.1% (inactive) | 
CCc1ccc2[nH]c(C(=O)Nc3ccc(Br)c(C)n3)cc2c1 | 5.3% (inactive) | 
COc1ccc(NC(=O)Nc2nnc(-c3ccncc3)s2)cc1 | 3.4% (inactive) | 
O=C(/C=C/Nc1ccccc1)c1ccccc1 | -0.7% (inactive) | 
O=[N+]([O-])C(=c1ccc2c(c1)N1C3=C(CCCC3)CC3CCCCC31N=2)[N+](=O)[O-] (stereo not drawn) | 51.6% (active) | 92.8%
Cc1ccc(-n2c(=O)c3cc4c(=O)n(-c5ccc(C)c(C)c5)c(=O)c4c(C(=O)c4ccc(C(=O)O)cc4)c3c2=O)cc1C | 85% (active) | 
O=c1cc2oc3cc(O)c(O)cc3c(-c3ccccc3O)c-2cc1O | 68.3% (active) | 
COCCn1c(SCC(=O)Nc2ccc(NC(C)=O)cc2)nc2ccccc2c1=O | -7.5% (inactive) | 
N#Cc1cnc(NOCc2ccc(Cl)cc2)nc1 | 9.4% (inactive) | 
COc1ccc(CN2C(=O)Cc3c2nc(N)c2c(N)nc(N4CCCCC4)c(C#N)c32)cc1 | 24.2% (inactive) | 
Cc1ccc2[nH]c(=O)c(C(c3nnnn3CC3CCCO3)N3CCCc4ccccc43)cc2c1 (stereo not drawn) | 94.9% (inactive) | 12.5%
Fc1cccc(Cl)c1CSc1nnc2ccccn12 | 4% (inactive) | 
Clc1ss/c(=N\c2ccccn2)c1Cl | 6.4% (inactive) | 
Nc1nc(-c2ccc([N+](=O)[O-])cc2)cs1 | 35.7% (inactive) | 

Compound | inhibition | inhibition [1]
O=C(NCCN1CCOCC1)/C(=C\c1ccccc1Cl)NC(=O)c1ccccc1 | 9.8% (inactive) | 
C#CCOCCOCCOCCNc1nc(N2CCN(C(=O)[C@H](Cc3cc4ccccc4[nH]3)n3cc([C@@H](N)Cc4ccc(O)cc4)nn3)CC2)nc(N2CCN(C(=O)[C@H](Cc3cc4ccccc4[nH]3)n3cc([C@@H](N)CC(C)C)nn3)CC2)n1 | 51.5% (active) | 
Cc1ccc(S(=O)(=O)N2c3ccccc3OCC2C(C)(C)C)cc1 (stereo not drawn) | 1.7% (inactive) | 
Cc1nc2cc(F)ccc2n1C1CCN(S(=O)(=O)c2ccccc2)CC1 | 5.6% (inactive) | 
COc1ccc(N2C(=O)N(Cc3ccc(C)cc3)c3ccccc3S2(=O)=O)cc1 | 5.3% (inactive) | 
COc1ccc(N2CCN(C(=O)c3ccc4c(=O)n5c(nc4c3)CCCCC5)CC2)cc1 | -6.5% (inactive) | 
O=C(c1cccc(C(=O)N(c2ccccn2)C2CCCCC2)c1)N(c1ccccn1)C1CCCCC1 | -10.9% (inactive) | 
O=C1CCC/C(=N/NC(=O)c2sc3ccccc3c2Cl)C1 | 8.3% (inactive) | 
COc1cc(OC)cc(-c2nnc(Nc3nc4c(F)cccc4s3)o2)c1 | 56.7% (active) | 
CSCCC(NC(=O)OC(C)(C)C)C(=O)NC(C(=O)NC(CC(C)C)C(N)=O)C(C)C (stereo not drawn) | 15.6% (inactive) | 
COc1ccc(CCNC(=O)C2CC(c3cc(C(F)(F)F)cc(C(F)(F)F)c3)=NO2)cc1 (stereo not drawn) | 0.2% (inactive) | 
COCCOC(=O)c1c(C)n(C)c2ccc(OC(=O)c3ccccc3F)cc12 | -3.1% (inactive) | 
CCOC(=O)C1(Cc2ccccc2C)CCCN(C(=O)c2ccoc2)C1 (stereo not drawn) | 14.3% (inactive) | 
O=C(COC(=O)c1ccc(S(=O)(=O)Nc2ccccc2)cc1)NCc1ccco1 | -1.1% (inactive) | 
Fc1cccc(Cl)c1CNc1ccc(N2CCCC2)cc1 | 54% (active) | 
CCOc1ccc(C(=O)NC(=S)NCCCN2CCOCC2)cc1 | -2.3% (inactive) | 
Cc1ccc(N=C2NC(=O)S/C2=C\c2ccco2)cc1 | 29.6% (inactive) | 
COc1ccccc1N1CSC2=C(C#N)C(c3ccc(SC)cc3)CC(=O)N2C1 (stereo not drawn) | 81.5% (active) | 
Cc1ccc(NC(=O)c2cc(N3C(=O)C=CC3=O)ccc2Cl)cc1C | 59.1% (active) | 
NC(=O)c1cc(N2C(=O)C=CC2=O)ccc1Cl | 47% (inactive) | 
O=C(NC1CCC(O)CC1)c1cc(-c2ccco2)nc2ccccc12 (stereo not drawn) | 51.2% (active) | 50.3%
CS(=O)(=O)N(CC(=O)N1CCCC1)Cc1ccc(Cl)c(Cl)c1 | 9.7% (inactive) | 
Cc1ccc(NC(=O)c2c3c(nc4ccccc24)CCC3)cc1S(=O)(=O)N(C)C | 53.6% (inactive) | 31.4%
CN(C)c1ccc(O)c2c1CC1CC3[C@@H](N(C)C)C(=O)C(C(N)=O)=C(O)[C@]3(O)C(=O)C1=C2O (stereo partly drawn) | 22.3% (inactive) | 
